The list is not random: actives were taken first. Their share in the collection is about 21%.
NS1 inh: qHTS Assay for Inhibitors of Influenza NS1 Protein Function. Potency, µM (doses to about 46.1 µM), inactives show at the top dose activity, positive = more growth. actives 0.4% (n = 270,000). AID 2326, 2010; calls by dose curve; also: potency is read from the fitted curve at half-maximal effect; actives are rising curves; nearly all actives have a fitted effect of over 50% in size
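A cell-based growth assay was used: compounds that relieve NS1-induced slow growth of budding yeast raise OD600. Assay medium was yeast nitrogen base with ammonium sulphate and -URA supplement, pH 6.0, with 2% galactose.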
FBPA Giardia inh: qHTS Assay for Inhibitors of Fructose-1,6-bisphosphate Aldolase from Giardia Lamblia | A8B2U2 | purified Giardia FBPA | Potency, µM (doses to about 59.6 µM), inactives show top-dose activity, negative = inhibition, actives largely listed as inhibitors | actives 0.71% (n = 290,000) | AID 2451, 2010; also: potency is read from the fitted curve at half-maximal effect; % is scaled to controls: 0 for no effect and ±100 for the full control effect; nearly all actives have a fitted effect of over 55% in size
Target sequence (A8B2U2 whole entry, looked up): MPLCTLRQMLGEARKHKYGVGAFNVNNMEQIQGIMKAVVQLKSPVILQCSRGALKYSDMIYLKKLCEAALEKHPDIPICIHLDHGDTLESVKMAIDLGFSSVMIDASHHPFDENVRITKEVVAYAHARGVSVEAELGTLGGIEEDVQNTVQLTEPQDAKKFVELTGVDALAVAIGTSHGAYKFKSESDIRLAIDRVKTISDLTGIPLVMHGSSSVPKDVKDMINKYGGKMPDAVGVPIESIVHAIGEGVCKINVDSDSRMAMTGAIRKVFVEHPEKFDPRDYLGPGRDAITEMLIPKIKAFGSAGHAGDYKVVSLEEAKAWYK
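Giardia FBPA (40 nM reagent) was preincubated 10 min at RT with compound (up to 57.5 uM final), then substrate plus GAPDH/TPI/NAD/arsenate coupling system with diaphorase/resazurin was added; resorufin fluorescence (525/598 nm) was read after 20 min.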
Pf growth 48h: Primary qHTS for delayed death inhibitors of the malarial parasite plastid, 48 hour incubation; actives 5.9% (n = 310,000); P. falciparum luciferase growth in erythrocytes, 48 h; Potency, µM (top dose mostly 28.7 µM), inactives show top-dose activity change, negative = inhibition, most hits filed as inhibitors; AID 504832, 2011; also: potency is read from the fitted curve at half-maximal effect; % is scaled to controls: 0 for no effect and ±100 for the full control effect
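First compound was added to culture medium, then infected red cells at 0.1% parasitemia and 2% hematocrit (final). After incubation at 37 C under 5% CO2, luciferase detection reagent was dispensed and light output recorded.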
Pf growth 96h: Primary qHTS for delayed death inhibitors of the malarial parasite plastid, 96 hour incubation. actives 6.9% (n = 320,000). P. falciparum luciferase reporter growth, 96 h. AID 504834, 2011. Potency, µM (highest dose often 28.7 µM), without a hit: at the top dose activity change, negative = inhibition, most hits filed as inhibitors; also: potency is read from the fitted curve at half-maximal effect; % is scaled to controls: 0 for no effect and ±100 for the full control effect
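Two-generation exposure (96 h) targets delayed-death phenotype. Reporter parasites carrying integrated firefly luciferase, in red cells at 2% hematocrit and 0.05% parasitemia final, kept at 37 C, 5% CO2; luminescence loss indicates inhibition.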
Shiga inhibitor: A qHTS for Small Molecule Inhibitors of Shiga Toxin | actives 9.2% (n = 290,000) | Vero cells, Shiga toxin protein synthesis inhibition reporter | inhibition, % at 38.7 µM | AID 2315, 2010; in the data active = inhibition mostly above about 28%, no sharp cut-off; inactive = mostly below about 43%; also: 0% is about no effect
CHX counter: Cycloheximide Counterscreen for Small Molecule Inhibitors of Shiga Toxin; cell reporter, cycloheximide protein synthesis inhibition counterscreen; actives 12% (n = 300,000); max response, %; in the data active = max response mostly above about 13%, no sharp cut-off; inactive = mostly below about 14%; also: read at 38.3 µM for the half of the compounds with a filed dose; 0% is about no effect
Numbers without * were called inactive; i = inactive; ? = inconclusive; / = not tested or not shown; + = active, no number; [ ] = dose if it differs, or a comment. Unless noted, calls follow the shape of the dose curve; as a rule, active = well fitted curve in the direction sought with a large enough effect; inconclusive = small, poorly fitted or top-dose-only effect, or another doubt; inactive = no such curve, though single readings can be large; an effect the other way counts as inactive or inconclusive.

SMILES	NS1 inh	FBPA Giardia inh	Pf growth 48h	Pf growth 96h	Shiga inhibitor	CHX counter
COc1ccc(CNC(=O)Cn2cccc2C(=O)c2ccccc2)cc1	5.0%	-4.4%	33.8%	7.4%	40.3*	34.1*
O=C(COc1ccc2c3c(c(=O)oc2c1)CCC3)NC(Cc1ccc(Cl)cc1)C(=O)O (centres undefined)	25.8%	26.4%	?	4.9%	-1.2	-1.2
Cc1[nH]c2ccc(C(=O)NCc3ccccn3)cc2c1C	-4.5%	-6.1%	-22.5%	?	54.6*	29.2*
O=C(Nc1cccnc1)c1cc(-c2ccccc2)on1	-12.9%	2.1%	i	1.9%	23.1	13.4
Cc1ccc(CNC(=O)c2cc3c(=O)n4ccccc4nc3n(Cc3ccco3)c2=N)cc1	12.7%	5.4%	?	/	-13.9	-2.8
N#C/C(C(=O)NCc1ccccc1)=C1/SC(Cc2ccc(Cl)cc2)C(=O)N1c1ccccc1 (centres undefined)	0.9%	0.9%	?	?	-10.3	-3.2
CCc1cc(C(=O)Cc2nc3ccccc3s2)c(O)cc1OCC(=O)O	?	-10.8%	65.9%	88.2%	-1.9	-1.9
CCOc1ccc(CNc2ccc3c(c2)nc(C)n3C)cc1	-13.6%	-18.0%	-18.7%	/	+	25.3*
COc1ccc(NC(=S)N2CCN(C(=O)C3CCCO3)CC2)cc1 (centres undefined)	2.9%	/	7.9%	4.6%	-13.7	3.5
CC=C(/C(=C/C)c1ccc(O)cc1)c1ccc(O)cc1	/	4.9%[21.7 µM]	-14.3%[12.8 µM]	?	/	/
Cc1ccc(OCc2ccccc2C)c([N+](=O)[O-])n1	-32.8%	-4.4%	14.0%	-4.4%	33.5	40.7*
CCOC(=O)c1c(-c2ccccc2)csc1NC(=O)c1nn(CC)cc1Br	7.6%	-2.5%	13.1µM*	/	8.6	-0.9
O=C1NC(N2CCOCC2)=N/C1=C/c1ccc2c(c1)OCO2	/	-1.3%	0.6%	-28.7%	16.0	16.6*
CC(C)(C)c1ccc(-c2noc(CCC(=O)NCC3CCCO3)n2)cc1 (centres undefined)	-3.3%	2.0%	/	307.5%	55.1	43.2*
COc1cccc(CC(Cc2nc3ccccc3[nH]2)c2nc3ccccc3[nH]2)c1 (centres undefined)	/	-14.2%	-24.6%	?	29.5	35.1*
O=C(c1ccccc1)N1N=C(c2ccccc2O)CC1c1ccccc1 (centres undefined)	-1.1%	5.6%	5.86µM*	?	-3.8	-2.9
CCN(CC(=O)NCc1ccc(Cl)cc1)C(=O)c1cc(OC)cc(OC)c1	-7.4%	14.0%	6.6%	33.2%	-6.7	-0.9
COc1ccc(/C=N\NC(=O)c2ccccc2F)cc1COc1ccc(F)cc1F	-40.5%	-17.3%	?	?	32.1*	23.9*
COC(=O)c1cc(Cl)c(NC(=O)c2ccc(F)cc2)cc1OC	-0.3%	6.2%	21.1%	9.28µM*	-5.0	2.5
CCc1cccc(NC(=S)N2CCC(c3ccccc3)C2)c1 (centres undefined)	/	-2.2%	68.0%	8.8%	74.2*	65.0*
O=C(CCC1CCCN(C(=O)Cn2cnnn2)C1)NCc1ccccc1F (centres undefined)	-0.3%	2.9%	57.9%	0.0%	-7.4	0.5
COC(=O)CCC(=O)N1CCCC(N2CCN(c3ccc(OC)cc3)CC2)C1 (centres undefined)	-16.9%	12.8%	5.5%	?	8.1	0.5
Oc1ccccc1/C=N/Nc1ccccc1	-30.2%	-4.7%	41.6%	24.7%	196.7*	47.9*
CN(C)C(/C=C/Nc1ccc(O)cc1)=C(C#N)C#N	/	-22.0%	?	9.28µM*	-5.9	-1.8
CC(=O)Nc1ccc(SCC(c2ccccc2)N2CCN(C)CCC2=O)cc1 (centres undefined)	/	5.9%	/	/	116.0*	67.9*
SMILES	NS1 inh	FBPA Giardia inh	Pf growth 48h	Pf growth 96h	Shiga inhibitor	CHX counter
Cc1ccc(N(CC(O)CN2C(=O)NC(C)(C)C2=O)S(=O)(=O)c2ccc([N+](=O)[O-])cc2)cc1 (centres undefined)	5.6%	/	7.9%	?	6.3	4.5
COc1cccc(-c2nc(Oc3cc(C)cc(C)c3)c3ccccc3n2)c1O	-1.1%	1.5%	30.4%	-5.5%	23.4	12.9
CC(C)(C)c1ccc(-c2noc(CCC(N)=O)n2)cc1	-9.7%	-4.4%	13.2%	/	71.5*	34.5*
Cc1ccc(C2CC(=O)Oc3cc(C)c(Br)c(C)c32)cc1 (centres undefined)	/	0.8%[89.2 µM]	/	/	i	6.2
O=C(CSc1cccs1)Nc1ccc2ccccc2c1	-33.5%	-0.5%	35.9%	95.6%	125.3*	45.9*
CC(=O)Nc1ccc(S(=O)(=O)c2ccc(N)cc2)cc1N	8.7%	5.8%	/	22.8%	-16.3	-3.2
Cc1ccc(-c2nnn(CC(=O)N(CC3CCCO3)C(C(=O)NC3CCCC3)c3ccc(F)cc3)n2)o1 (centres undefined)	2.1%	-1.7%	11.7µM*	/	-12.1	2.9
O=C(COc1ccccc1)N1CCc2ccccc21	-6.4%	-17.4%	90.7%	3.9%	75.9*	31.1*
C=CCSc1nnc2c(n1)OC(c1cccnc1)Nc1ccccc1-2 (centres undefined)	-5.9%	-20.2%	10.6%	-75.5%	128.4*	26.6*
Clc1ccc(-c2nnc(-c3cccnc3)o2)cc1	-21.3%	-5.3%	71.8%	?	55.5*	19.6*
CC(=O)NCCc1nc2cc(NC(=O)c3ccc(F)cc3)ccc2n1C	-2.8%	-3.1%	142.0%	295.7%	44.3*	53.7*
COc1ccc(-c2ncc3ccccn23)cc1	-2.3%	-25.5%	79.6%	/	145.2*	41.4*
COc1ccc(SCC(c2ccccc2)N2CCN(CC(C)C)CCC2=O)cc1 (centres undefined)	/	-1.6%	/	/	-4.9	9.2
COCCn1c(C)cc(C(=O)CN2C(=O)NC3(CCCCCCC3)C2=O)c1C	-1.2%	-2.9%	20.7%	/	92.9*	52.1*
CN1CCC(=O)N(C(CSc2ccc(Br)cc2)c2ccccc2)CC1 (centres undefined)	/	6.8%	/	/	82.9*	33.1*
Cc1ccc(NC(=O)N2CCC(NC(=O)C(C)(C)C)CC2)cc1	18.3%	5.0%	0.0%	6.2%	10.5	16.7*
CCCn1c(=O)n(CC(=O)NCC2CCCO2)c(=O)c2c3c(sc21)COC(C)(C)C3 (centres undefined)	4.3%	/	-2.4%	?	21.2	-1.0
Cc1cc(C)c(/C=N/n2c(C)cc(C)c(C#N)c2=O)c(C)c1	-11.9%	1.0%	?	10.4µM*	-5.5	-4.1
COc1ccccc1C(=O)Nc1cccc(S(=O)(=O)N2CCCC2)c1	11.2%	-5.2%	-2.3%	-17.0%	-11.7	-0.8
